# Screens deposited in PubChem BioAssay by National Center for Advancing Translational Sciences (NCATS).
# Only some compounds are listed: those with a hit (about 2.8% of all), similar ones and a draw of the others.
# Pol kappa inh: blocks human DNA polymerase kappa activity. Q9UBT6. purified Pol kappa, fluorescent DNA synthesis assay, 10 min. Potency, µM (titrated, usually from 107 µM), for the others: at the top dose activity, negative = inhibition, hits mostly inhibitors. hit rate 0.53% among 400,000; also: potency is read from the fitted curve at half-maximal effect; % is scaled to controls: 0 for no effect and ±100 for the full control effect
#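 Kinetic fluorescence readout at 0 and 10 min followed reaction start with substrate at 50 nM final. Beforehand, enzyme (10 nM Pol kappa) stood 15 min with compound at room temperature; buffer-only wells were negative controls.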
# POLI inh: DNA polymerase iota (human) inhibition; Q9UNA4; Pol iota fluorescent replication assay, 10 min; Potency, µM (titrated, usually from 115 µM), without a hit: at the top dose activity, negative = inhibition, hits mostly inhibitors; hit rate 1% among 390,000; AID 588590; also: potency is read from the fitted curve at half-maximal effect
# Target sequence (Q9UNA4 whole entry, looked up): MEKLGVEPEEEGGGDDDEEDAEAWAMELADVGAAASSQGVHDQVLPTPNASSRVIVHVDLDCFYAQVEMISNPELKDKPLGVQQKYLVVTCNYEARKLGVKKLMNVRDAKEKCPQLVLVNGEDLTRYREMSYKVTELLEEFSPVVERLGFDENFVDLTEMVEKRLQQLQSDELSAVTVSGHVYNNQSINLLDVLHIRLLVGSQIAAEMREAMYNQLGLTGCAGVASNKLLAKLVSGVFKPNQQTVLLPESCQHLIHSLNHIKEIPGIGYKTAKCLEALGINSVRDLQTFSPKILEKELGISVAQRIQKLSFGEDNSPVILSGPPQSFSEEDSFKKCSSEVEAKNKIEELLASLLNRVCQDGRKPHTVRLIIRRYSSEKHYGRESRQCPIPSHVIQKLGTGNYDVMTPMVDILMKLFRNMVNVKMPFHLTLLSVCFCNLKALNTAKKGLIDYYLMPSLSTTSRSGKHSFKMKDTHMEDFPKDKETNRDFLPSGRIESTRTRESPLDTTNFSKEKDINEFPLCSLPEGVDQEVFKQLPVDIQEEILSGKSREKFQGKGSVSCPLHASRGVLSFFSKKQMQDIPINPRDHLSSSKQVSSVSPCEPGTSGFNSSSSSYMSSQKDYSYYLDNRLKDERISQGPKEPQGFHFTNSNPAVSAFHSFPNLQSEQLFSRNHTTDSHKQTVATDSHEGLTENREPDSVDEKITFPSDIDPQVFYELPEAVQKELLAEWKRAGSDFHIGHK
#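 Fluorescent replication assay read twice, at 0 min and 10 min after adding 50 nM (final) substrate. Enzyme (10 nM) and compounds were first incubated 15 min at room temperature; enzyme-free buffer wells were negative controls.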
# WRN inhibitor: blocks human WRN helicase. Q14191. WRN helicase unwinding, fluorescent forked duplex, kinetic. Potency, µM (series often up to 114 µM), for the others: at the top dose activity change, negative = inhibition, actives largely listed as inhibitors. hit rate 0.46% among 360,000; also: potency is read from the fitted curve at half-maximal effect; % is scaled to controls: 0 for no effect and ±100 for the full control effect; nearly all actives have a fitted effect of over 55% in size
#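 WRN at 20 nM final preincubated with compound 15 min at room temperature; reaction started with 100 nM fluorophore/quencher forked duplex oligonucleotide and 2 mM ATP final. Unwinding followed kinetically by red fluorescence (ex 525, em 598 nm).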
# PI5P4Ka inh: PI5P4K alpha (human) kinase inhibition | P48426 | PI5P4Kalpha enzyme, ADP-Glo luminescence, 60 min; hits give low values | hit rate 1.2% among 330,000 | max response, %; active = max response of -50% or lower; inconclusive = between -30% and -50%; inactive = -30% or higher; also: value at the top dose of about 77 µM; % is scaled to controls: 0 for no effect and ±100 for the full control effect
#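 Reactions run in 0.038 M HEPES pH 7.4, 0.28 mM EGTA, 0.1% CHAPS and 5% DMSO, with PI5P4Kalpha, substrate, compound and 5 microM ATP final, one hour at room temperature. Readout is ADP-Glo luminescence.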
# POLB inh: blocks human DNA polymerase beta activity; Pol beta primer extension/strand displacement, fluorescence kinetic; Potency, µM (top dose mostly 114 µM), for inactives: top-dose activity change, negative = inhibition, hits mostly inhibitors; hit rate 1.3% among 340,000; AID 485314; also: potency is read from the fitted curve at half-maximal effect; % is scaled to controls: 0 for no effect and ±100 for the full control effect
#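 Enzyme-only controls used 10 nM Pol beta; buffer lacking enzyme served as negative control. Compound preincubated 15 min, then 50 nM substrate added; 0 and 10 min reads at room temperature.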
# Pol eta inh: inhibitors of human DNA polymerase eta; recombinant Pol eta, fluorescent DNA replication assay; Q9Y253; hit rate 1.2% among 390,000; AID 588591; Potency, µM (top dose mostly 114 µM), for the others: at the top dose activity change, negative = inhibition, most hits filed as inhibitors; also: potency is read from the fitted curve at half-maximal effect; % is scaled to controls: 0 for no effect and ±100 for the full control effect
#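 Pol eta at 10 nM preincubated with compounds 15 min at room temperature; reaction started with fluorescent substrate (50 nM final) and read kinetically at 0 and 10 min.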
# * marks the source's active call; other numbers are inactive results; ? = inconclusive; / = not tested or not shown; [ ] = remark or other dose. Unless noted, calls follow the shape of the dose curve; as a rule, active = well fitted curve in the direction sought with a large enough effect; inconclusive = small, poorly fitted or top-dose-only effect, or another doubt; inactive = no such curve, though single readings can be large; an effect the other way counts as inactive or inconclusive.
SMILES,Pol kappa inh,POLI inh,WRN inhibitor,PI5P4Ka inh,POLB inh,Pol eta inh
N#CC1=C(N)Oc2c(c(=O)sc3ccccc23)C1c1ccncc1 (stereo not given),-1%,30%,2%,?,38%,-14%
C[C@]12CCC(=O)C=C1CCC1C2CC[C@@]2(C)C1CC[C@@H]2O (stereo not given in full),3%,62%,12%,3,/,-24%
CCOC(=O)c1ccc(N=Cc2c(O)n(-c3ccccc3F)c(=S)[nH]c2=O)cc1,-17%,?,79µM*,-27,30%,-28%
Cc1ccc(/C=C2\C(=O)NC(=O)N(CCc3ccc(F)cc3)C2=O)s1,-3%,112%,-14%,?,0%,-1%
NCCNC[C@@H](N)CCCN=C(N)N[N+](=O)[O-],11%[60.1 µM],/,/,/,/,/
O=C(Nc1ccccc1)c1ccccc1I,-6%[12 µM],/,/,/,/,/
CC[C@@]1(O)C(=O)OCc2c1cc1n(c2=O)Cc2cc3c(N)cccc3nc2-1,79µM*,?,-16%,-19,50µM*,22µM*
Cc1ccc(C(=O)Nc2ccc(S(=O)(=O)N3CCC(c4nc5ccccc5s4)CC3)cc2)cc1,-18%,23%,/,/,-16%,-5%
CN1C(=O)/C(=C\c2ccc(N3CCCCCC3)cc2)C(=O)NC1=S,-15%,-10%,-17%,-56*,-29%,-11%
CC(C)(C)N1C(=O)NC(=O)/C(=C\c2ccc3c(c2)CCN3CCCCl)C1=O,-33%,?,-26%[57.1 µM],?,?,?
CCN(C[C@H]1N[C@@](CC)(C(=O)OC)[C@H]2C(=O)N(Cc3ccccc3)C(=O)[C@@H]12)C(=O)Nc1ccc(Cl)cc1,10%,38%,3%,-3,/,-17%
Cc1c(C(=O)Nc2ccc(Br)cc2F)oc2ccc(S(=O)(=O)N3CCCCC3)cc12,-10%[60.1 µM],-5%,/,/,0%,4%
O=C1NC(=O)N(Cc2ccccc2)C(=O)/C1=C/c1cnc(-c2ccccc2)nc1,-7%,28%,?,-73*,7%,-13%
Cc1ccc(/C=C2\C(=O)NC(=O)N(CCc3ccc(F)cc3)C2=O)o1,-31%,?,-36%,-53*,-11%,-14%
COc1ccc(OC)c(N=Cc2c(O)[nH]c(=O)[nH]c2=O)c1,-11%,13%,-9%,-56*,38%,-2%
CCOc1ccc(NC(=S)N2CCC(NC(=O)c3ccccc3C)CC2)cc1,3%,31%,8%,0,2%,-9%
CCc1ccc(NC(=O)Cn2c(=O)oc3cc(S(=O)(=O)NCc4ccccc4)ccc32)cc1,-31%,-13%,/,/,20µM*,-9%
C[C@]12CC[C@@H]3c4ccc(O)c(O)c4CC[C@H]3[C@@H]1CC[C@@H]2O,-4%,?,0%,-74*,1%,-10%
Cc1ccc(CNc2cc(C)nc3nc(-c4ccc(C)cc4)nn23)cc1,-1%[60.1 µM],?,/,/,-21%,-2%
CCOCCCNC(=O)c1c[nH]c2ccc(S(=O)(=O)N(C)c3ccc(Cl)cc3F)cc2c1=O,-4%[60.1 µM],-29%,/,/,?,-13%
Cc1cc(Oc2cc(NN3CCCCC3)c([N+](=O)[O-])cc2[N+](=O)[O-])ccc1[N+](=O)[O-],-21%,?,-14%,?,40µM*,-11%
Nc1ccccc1C(=O)OC1CSC1,-2%,9%,-16%[57.1 µM],/,56µM*,?
Cc1c(OC(=O)N(C)C)ccc2c1O/C(=C\c1ccco1)C2=O,-2%,12%,5%,4,50µM*,-20%
Cc1cccc(NC(=O)Cn2cc(C(=O)C3CC3)c3ccccc32)c1C,-10%,?,?,1,?,-3%
CN1/C(=C\C=C\C2=[N+](C)c3ccc4ccccc4c3C2(C)C)C(C)(C)c2ccccc21,/,/,/,/,79µM*,/
SMILES,Pol kappa inh,POLI inh,WRN inhibitor,PI5P4Ka inh,POLB inh,Pol eta inh
O=c1c2ccccc2nc(-c2ccccc2)n1-c1ccccc1,-3%,1%,-3%,1,-2%,2%
CCN(CC)c1ccc(C=C2C(=O)NC(=S)NC2=O)cc1,7%,13%,-17%,-62*,2%,-7%
CN(C)c1ccc(/C=C2/C(=O)NC(=O)N(CCc3ccc(F)cc3)C2=O)cc1,0%,-16%,-3%,?,13%,1%
Cc1ccc(S(=O)(=O)N(CC(=O)N/N=C\c2cccs2)c2cccc3cccnc23)cc1,-10%,?,-11%,-24,40µM*,?
CN(N=O)c1cc(O)ccc1O,?,11µM*,/,/,1.3µM*,1.4µM*
CC(C)CN(CC(C)C)c1ccc(C=C2C(=O)NC(=S)NC2=O)cc1[N+](=O)[O-],?,18µM*,56µM*,-101*,50µM*,25µM*
CCCOCCN(C(=O)CCl)c1c(CC)cccc1CC,15%[60.1 µM],/,/,/,/,/
COc1ccc2c(c[n+](C)c3c4cc5c(cc4ccc23)OCO5)c1OC,-7%[60.1 µM],?,/,/,28µM*,?
CN1CC[C@@]2(C)c3cc(OC(=O)Nc4ccccc4)ccc3N(C)[C@@H]12,1%[60.1 µM],/,/,/,/,/
Cc1ccc(CCNC(=O)Cn2nc(C)c3c(C)n(-c4ccc(C)cc4)nc3c2=O)cc1,-2%,-7%,/,/,79µM*,?
O=C1NC(=O)N(c2cccc(F)c2)C(=O)/C1=C/c1ccc(N2CCOCC2)cc1,-20%,?,-8%,-61*,?,4%
COc1ccc2c(c1)NP(=S)(c1ccccc1)N2C (stereo not given),2%,12%,-14%,3,/,-29%
CCC1/C=C/C=CCC(C)C(O)[C@@](C)(O)C(=O)C(C)C(O)C(C)C(=O)C(C)C(O)C(C)C=CC(=O)O[C@H]2C(C)C(CC1)O[C@]1(CCC(C)C(CC(C)O)O1)C2C (stereo not given in full),-10%[60.1 µM],/,/,/,/,/
COc1ccc(COC(=O)CCNC(=O)c2ccc(Cl)cc2)cc1,-24%,23%,8%,-1,/,-15%
CCN(c1ccc(C)cc1C)S(=O)(=O)c1nnc(NC(=O)c2ccco2)s1,-26%,?,-6%[57.1 µM],-26,-25%,79µM*
CN(C)c1ccc(C=C2C(=O)NC(=S)NC2=O)cc1,-25%,50%,35µM*,-72*,/,-17%
ClCCN(CCCl)c1ccc(/C=C/c2sc3ccccc3[n+]2CCCCI)cc1,28µM*,89µM*,/,/,/,/
O=C(N/N=C/c1c(O)n(C2CC2)c(=S)[nH]c1=O)c1ccccc1O,-22%,102%,-21%,-58*,16%,2%
O=C1NC(=O)C(=Cc2cc(Cl)ccc2OCc2ccc(C(=O)O)cc2)C(=O)N1,-45%,?,-9%,-71*,6%,-9%
Cc1ccc2c(c1)N(N=O)CCC2,-2%,27%,-31%[57.1 µM],0,3%,89µM*
NC(=O)CF,19%[60.1 µM],/,/,/,/,/
CCOc1cc(/C=C2\C(=O)NC(=O)N(CCc3ccc(F)cc3)C2=O)ccc1O,-9%,?,-11%,-58*,0%,-9%
